The antibiotic and cytotoxicity screens of Wong et al. (2023)
Among all 39,000 compounds or so, about 500 (1.3%) were called active. The sample as a whole holds a higher share of actives than the screen did.

test system: S. aureus RN4220; test: growth inhibition call (relative growth <= 0.2); conditions: 50 µM

Row | Compound | growth inhibition call
1 | CO[C@H]1CN(C)C(=O)c2ccc(NS(C)(=O)=O)cc2OC[C@H](C)N(C(=O)C2CCOCC2)C[C@H]1C | inactive
2 | C[C@H](O)[C@H](O)[C@@H](O)[C@@H](O)/C=N/NC(=O)c1ccc(C(=O)NO)cc1 | inactive
3 | COc1ccc(NC(=O)Nc2ccc3c(c2)C(=O)N([C@H](C)CO)C[C@H](C)[C@@H](CN(C)C(=O)Nc2ccccc2)OCCCC[C@@H](C)O3)cc1 | inactive
4 | CC(C)NC(=O)N(C)C[C@H]1Oc2ccc(NC(=O)NC3CCCCC3)cc2CC(=O)N([C@H](C)CO)C[C@H]1C | inactive
5 | Cc1noc(C)c1NC(=O)N(C)C[C@@H]1Oc2ccc(NC(=O)Nc3ccc(C(F)(F)F)cc3)cc2C(=O)N([C@H](C)CO)C[C@@H]1C | inactive
6 | C[C@@H]1CN([C@H](C)CO)C(=O)CCCn2nncc2CO[C@H]1CN(C)C(=O)Nc1ccc(C(C)(C)C)cc1 | inactive
7 | C[C@H](CO)N1C[C@H](C)[C@H](CN(C)S(C)(=O)=O)Oc2cc(C#Cc3ccc(F)cc3)ccc2S1(=O)=O | inactive
8 | O=c1[nH]c(=O)n([C@H]2C[C@H](O)[C@@H](CO)O2)cc1F | active
9 | C[C@H](CO)N1C[C@H](C)[C@@H](CN(C)S(C)(=O)=O)Oc2c(NC(=O)Nc3ccc(C(F)(F)F)cc3)cccc2C1=O | inactive
10 | O=C(C[C@@H]1CC[C@H]2[C@@H](COC[C@@H](O)CN2C(=O)Nc2ccc(C(F)(F)F)cc2)O1)NCCc1ccncc1 | active
11 | C#CCn1c(=O)c2c(OC)ccnc2n(C)c1=O | inactive
12 | C[C@@H]1CN([C@H](C)CO)C(=O)c2cccc(NC(=O)Nc3ccc(F)cc3)c2O[C@@H]1CN(C)C(=O)Nc1ccc(C(F)(F)F)cc1 | inactive
13 | COc1ccc(NC(=O)N(C)C[C@@H]2OCCCC[C@H](C)Oc3ccc(NS(=O)(=O)c4ccc(C)cc4)cc3C(=O)N([C@H](C)CO)C[C@H]2C)cc1 | inactive
14 | OCCC[C@@H](O)c1ccc(OCCO)cc1 | inactive
15 | COc1ccc(NC(=O)Nc2ccc3c(c2)C(=O)N([C@H](C)CO)C[C@H](C)[C@H](CN(C)C(=O)NC(C)C)OCCCC[C@H](C)O3)cc1 | inactive
16 | CCCNC(=O)C[C@H]1CC[C@H]2[C@@H](COc3ccc(NC(=O)c4ccc5c(c4)OCO5)cc3C(=O)N2C)O1 | inactive
17 | CC1CC2C3CCC4=CC(=O)C=CC4(C)C3(Cl)C(O)CC2(C)C1(OC(=O)c1ccco1)C(=O)CCl (stereo unspecified) | inactive
18 | NCc1cn(-c2ccccc2)nc1C12CC3CC(CC(C3)C1)C2 | active
19 | COc1ccc(CN(C)C[C@H]2Oc3c(NS(=O)(=O)c4cn(C)cn4)cccc3C(=O)N([C@@H](C)CO)C[C@@H]2C)cc1 | inactive
20 | C[C@@H]1CN([C@H](C)CO)C(=O)c2cccc(NC(=O)Nc3ccc(C(F)(F)F)cc3)c2O[C@@H]1CN(C)C(=O)Nc1cccc2ccccc12 | inactive
21 | O=C1CCNc2cc3ccccc3cc21 | active
22 | C[C@H]1CN([C@@H](C)CO)C(=O)c2cccc(NC(=O)CCCCCC(=O)Nc3ccccc3N)c2O[C@H]1CN(C)C(=O)Nc1cccc2ccccc12 | inactive
23 | C[C@@H]1CN([C@@H](C)CO)C(=O)c2cccc(NC(=O)Nc3ccc(C(F)(F)F)cc3)c2O[C@H]1CN(C)C(=O)Nc1ccc(F)cc1 | active

Row | Compound | growth inhibition call
24 | C[C@H](CO)N1C[C@H](C)[C@@H](CN(C)S(=O)(=O)c2ccc(F)cc2)Oc2c(NC(=O)c3ccncc3)cccc2C1=O | inactive
25 | C[C@@H]1CCCCO[C@@H](CN(C)Cc2ccc(C(=O)Nc3ccccc3N)cc2)[C@@H](C)CN([C@H](C)CO)C(=O)c2cc(NC(=O)C3CCCCC3)ccc2O1 | inactive
26 | O=c1oc2ccccc2c(O)c1Cc1c(O)c2ccccc2oc1=O | active
27 | C[C@@H]1CCCCO[C@@H](CN(C)S(=O)(=O)c2ccc(F)cc2)[C@H](C)CN([C@@H](C)CO)C(=O)c2cc(NC(=O)CCC(F)(F)F)ccc2O1 | inactive
28 | NCCNC(=O)c1nc(-c2ccc(Br)o2)no1 | inactive
29 | O=C(N[C@@H](c1ccc(-c2ccccc2)cc1)c1cnccn1)C1CCN(CCCOc2ccccc2)CC1 | inactive
30 | C[C@H](CO)N1C[C@H](C)[C@H](CN(C)S(=O)(=O)c2ccccc2)Oc2ccc(NS(C)(=O)=O)cc2C1=O | inactive
31 | COc1ccc(NC(=O)Nc2ccc3c(c2)C(=O)N([C@@H](C)CO)C[C@H](C)[C@H](CN(C)C(=O)c2ccccc2)OCCCC[C@@H](C)O3)cc1 | inactive
32 | O=C(C[C@@H]1CC[C@@H]2[C@H](COC[C@@H](O)CN2C(=O)c2ccccc2F)O1)N1CCN(c2ccccc2)CC1 | inactive
33 | COCCOC(=O)N1C(=O)[C@@]2(c3cc(C#CCC(C(=O)OC)C(=O)OC)ccc31)[C@H](c1ccc(OCCO)cc1)N1[C@H](c3ccccc3)[C@H](c3ccccc3)OC(=O)[C@H]1[C@@H]2C(=O)N1CCCCCCC1 | inactive
34 | CC(=O)OCC1=C(C(=O)[O-])N2C(=O)C(NC(=O)Cc3cccs3)C2SC1.[Na+] (stereo unspecified) | active
35 | COc1ccc(C[C@H](N)C(=O)N[C@H]2[C@@H](O)[C@@H](n3cnc4c(N(C)C)ncnc43)O[C@@H]2CO)cc1 | active
36 | CO[C@@H](CN(C)C(=O)Nc1ccc(C(F)(F)F)cc1)[C@@H](C)CN(Cc1ccccc1Cl)[C@@H](C)CO | inactive
37 | Cc1noc(C)c1NC(=O)Nc1ccc2c(c1)CC(=O)N([C@H](C)CO)C[C@H](C)[C@H](CN(C)C(=O)Nc1ccc(C(F)(F)F)cc1)O2 | inactive
38 | Cc1nnc(SCC2=C(C(=O)O)N3C(=O)[C@@H](N)[C@H]3SC2)s1 | inactive
39 | CO[C@@H]1CN(C)C(=O)c2cc(NC(=O)C3CCOCC3)ccc2OC[C@@H](C)N(C(=O)Nc2ccc(C(F)(F)F)cc2)C[C@H]1C | active
40 | C[C@H](O)C#Cc1cnc2c(c1)C(=O)N([C@@H](C)CO)C[C@H](C)[C@@H](CN(C)Cc1cncnc1)O2 | inactive
41 | COc1ccc(S(=O)(=O)Nc2ccc3c(c2)C(=O)N([C@H](C)CO)C[C@H](C)[C@@H](CN(C)Cc2ccc(C(=O)O)cc2)OCCCC[C@@H](C)O3)cc1 | inactive
42 | CCOc1ccc2ccccc2c1C(=O)NC1C(=O)N2C1SC(C)(C)C2C(=O)[O-].[Na+] (stereo unspecified) | active
43 | O=C(C[C@H]1C[C@@H]2c3cc(NS(=O)(=O)c4ccc(F)cc4)ccc3O[C@@H]2[C@@H](CO)O1)NC1CCCCC1 | inactive
44 | O=C(CN1CCOCC1)NCC[C@H]1CC[C@@H](NC(=O)c2ccccc2F)[C@H](CO)O1 | inactive
45 | Cl.N=C(NN=Cc1ccc(Cl)cc1)NN=Cc1ccc(Cl)cc1 | inactive
46 | C[C@H]1CNC(=O)O1 | inactive

Row | Compound | growth inhibition call
47 | CC(C)(C)[S@@+]([O-])N1Cc2cc(C(=O)O)nc(-c3ccc(Br)cc3)c2[C@H]1CCO[Si](C)(C)C(C)(C)C | active
48 | Cc1ccc(S(=O)(=O)Nc2ccc3c(c2)C(=O)N([C@@H](C)CO)C[C@@H](C)[C@H](CN(C)S(=O)(=O)c2ccc(C)cc2)OCCCC[C@H](C)O3)cc1 | inactive
49 | COc1cccc(NC(=O)N[C@@H]2CC[C@@H](CC(=O)N3CCN(C)CC3)O[C@@H]2CO)c1 | inactive
50 | C[C@@H]1CN([C@@H](C)CO)C(=O)c2cccc(NC(=O)c3cnccn3)c2O[C@H]1CN(C)S(C)(=O)=O | inactive
51 | C[C@H](CO)N1C[C@H](C)[C@H](CN(C)S(C)(=O)=O)Oc2ncc(C#CC(C)(C)O)cc2C1=O | inactive
52 | C[C@@H]1CN([C@H](C)CO)C(=O)Cc2cc(NC(=O)Nc3ccc4c(c3)OCO4)ccc2O[C@H]1CN(C)S(C)(=O)=O | inactive
53 | O=C(C[C@H]1CC[C@H]2[C@@H](COC[C@@H](O)CN2C(=O)Nc2ccc(Cl)c(Cl)c2)O1)NCc1ccc(Cl)c(Cl)c1 | inactive
54 | COc1ccc(CC(N)C(=O)NC2C(CO)OC(n3cnc4c(N(C)C)ncnc43)C2O)cc1.Cl.Cl (stereo unspecified) | inactive
55 | Cc1noc(C)c1NC(=O)Nc1ccc2c(c1)C(=O)N([C@H](C)CO)C[C@@H](C)[C@H](CN(C)C(=O)Nc1cccc3ccccc13)O2 | inactive
56 | COc1cc(NC(=O)c2cccc(-n3cc(NC(=O)Nc4cccc(C)c4)cn3)c2)cc(OC)c1OC | inactive
57 | CNc1ncnc2c1ncn2[C@@H]1O[C@H](CO)[C@@H](O)[C@H]1O | inactive
58 | C[C@H](O)C#Cc1ccc2c(c1)O[C@H](CN(C)C(=O)CN(C)C)[C@H](C)CN([C@H](C)CO)S2(=O)=O | inactive
59 | COc1ccc(S(=O)(=O)N(C)C[C@@H]2Oc3ccc(NC(=O)c4ccncc4)cc3C(=O)N([C@H](C)CO)C[C@@H]2C)cc1 | inactive
60 | CNC1CCC(c2ccc(Cl)c(Cl)c2)c2ccccc21.Cl (stereo unspecified) | active
61 | C[C@H]1CN([C@@H](C)CO)C(=O)CCCn2cc(nn2)CO[C@@H]1CN(C)C(=O)Nc1cccc(C(F)(F)F)c1 | inactive
62 | C/C=C/c1ccc2c(c1)O[C@@H](CN(C)C(=O)c1ccc3c(c1)OCO3)[C@@H](C)CN([C@@H](C)CO)S2(=O)=O | inactive
63 | COc1ccc(S(=O)(=O)N(C)C[C@H]2OCCCC[C@H](C)Oc3ccc(NC(=O)CCC(F)(F)F)cc3C(=O)N([C@H](C)CO)C[C@H]2C)cc1 | inactive
64 | COC(=O)c1c(C)c2c(c(C)c1O)OC(=O)c1c(C)c(Cl)c(O)c(Cl)c1O2 | active
65 | CO[C@H]1CN(C)C(=O)c2cc(NS(=O)(=O)CC(F)(F)F)ccc2OC[C@@H](C)N(C(=O)NC(C)C)C[C@H]1C | inactive
66 | C[C@H](CO)N1C[C@H](C)[C@@H](CN(C)Cc2ccc(Oc3ccccc3)cc2)Oc2ccc(NC(=O)c3ccncc3)cc2C1=O | inactive
67 | Cc1ccccc1S(=O)(=O)N1[C@@H]2c3cccc(=O)n3C[C@H]1[C@H](CO)[C@H]2C(=O)N1CCOCC1 | inactive
